LGR2 antag: inhibitors of bursicon-induced Drosophila LGR2 receptor cAMP signaling; HEK293 LGR2, CRE-luciferase, bursicon-stimulated, 4 h; inhibition, % at 9.99 µM; 380,000 compounds, 0.35% hits; AID 720647;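 active = drop in luminescence signal, shown as inhibition above about 50% in the replicate tests, limit read from the data, passing the limit was not always enough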;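 also: agonist challenge used bursicon conditioned medium at about half maximal strength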
TWEAK-Fn14 inh: TWEAK-Fn14 signaling inhibition | TWEAK-stimulated Fn14 reporter cells, luciferase luminescence, 8 h | 360,000 compounds, 2% hits | inhibition, % at 10 µM | AID 1159606; in the data active = inhibition above about 50%
HSP90 inh: HSP90 refolding inhibition in rabbit reticulocyte lysate. 290,000 compounds, 0.91% hits. inhibition, % at 5.6 µM. AID 1789. luciferase refolding luminescence, 3 h;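 active = inhibition above the screen-wide mean plus 3 SD, computed separately per campaign, cut at about 16% in these data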;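 also: 0% = DMSO wells and 100% = 60 µM geldanamycin wells; inhibitors lower the luminescence because luciferase stays unfolded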
TROY signal inh: TROY signaling inhibition | Q293 LMP1-TROYcd NF-kB luciferase reporter, 4 h | inhibition, % at 10 µM | 360,000 compounds, 0.98% hits;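 active = compounds whose plate-normalised and pattern-corrected inhibition of the luciferase reporter signal at the single screening dose is 50% or more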
HSP90 confirm: confirmation of HSP90 inhibitors; shares compounds with HSP90 inh; rabbit reticulocyte lysate, luciferase refolding luminescence, 3 h; inhibition, % at 5.9 µM; 2,300 compounds, 64% hits; AID 1846; in the data active = inhibition above about 18%;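 also: 0% = vehicle wells and 100% = reference inhibitor wells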
FLuc counter: firefly luciferase inhibition, HSP90 counter-screen. shares compounds with HSP90 inh. purified native firefly luciferase, luminescence. inhibition, % at 5.9 µM. 2,300 compounds, 48% hits. AID 1847;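 active = inhibition above the mean inhibition of all tested sample wells plus 3 SD, cut at about 10% in these data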;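 also: 0% = DMSO with luciferase and 100% = wells lacking luciferase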
Target sequence (P08659 whole entry, looked up): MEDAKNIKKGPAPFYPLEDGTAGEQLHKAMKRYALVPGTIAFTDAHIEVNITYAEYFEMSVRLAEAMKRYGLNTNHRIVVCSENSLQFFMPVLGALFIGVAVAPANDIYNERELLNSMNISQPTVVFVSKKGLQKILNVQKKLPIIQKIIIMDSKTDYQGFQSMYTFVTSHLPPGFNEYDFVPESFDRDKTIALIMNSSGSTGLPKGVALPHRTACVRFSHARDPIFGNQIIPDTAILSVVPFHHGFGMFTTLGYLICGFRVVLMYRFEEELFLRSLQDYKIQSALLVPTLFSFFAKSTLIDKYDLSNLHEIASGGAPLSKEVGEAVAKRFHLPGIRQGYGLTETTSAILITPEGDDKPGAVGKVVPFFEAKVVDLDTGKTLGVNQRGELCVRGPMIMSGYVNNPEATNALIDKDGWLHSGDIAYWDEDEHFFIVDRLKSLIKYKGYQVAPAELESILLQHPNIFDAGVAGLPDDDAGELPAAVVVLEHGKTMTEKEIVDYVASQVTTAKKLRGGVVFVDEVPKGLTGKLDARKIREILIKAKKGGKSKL
Starred values were filed as active, the others as inactive; ? = inconclusive; . = no result given. The list is not random: actives were taken first. Their share in the collection is about 2.2%.

SMILES | LGR2 antag | TWEAK-Fn14 inh | HSP90 inh | TROY signal inh | HSP90 confirm | FLuc counter
O=C(O)c1cccc(N/N=C/c2ccc(OC(F)(F)F)cc2)c1 | -9 | -18 | 47* | -64 | 76* | 76*
CCOC(=O)CON1C(=O)c2ccccc2C1=O | 2 | -6 | 26* | -14 | -4 | -6
Cc1[nH]c2ccccc2c1/C=N/Nc1ccccn1 | -3 | . | -2 | . | . | .
COc1ccccc1-c1ccc(C(=O)O)o1 | -23 | -12 | 46* | -68 | 54* | -14
Cc1[nH]c2ccccc2c1/C=N/Nc1nncn1N | -94 | -27 | 78* | -24 | -10 | -37
COc1cc2cc(CN(C(=O)NC3CCCCC3)C3CCCC3)c(=O)[nH]c2cc1OC | . | 7 | 22* | -3 | -4 | -8
c1ccc2c(c1)CC1(CCCC1)n1nnnc1-2 | . | 8 | 18* | 5 | 0 | -4
Cc1cc(/C=N/Nc2nc(N)ncc2[N+](=O)[O-])c(C)n1-c1ccccc1F | . | . | 78* | . | 94* | 89*
Cc1noc(C)c1COC(=O)c1cccc(S(=O)(=O)N2CCOCC2)c1 | 13 | 8 | . | 16 | . | .
COc1cccc(S(=O)(=O)Nc2ccc3c(c2)C(=O)N(C)[C@@H]2CC[C@H](CC(=O)O)O[C@H]2CO3)c1 | -12 | . | . | . | . | .
O=C(NCCc1nnc2ccc(NCc3ccc(Cl)cc3)nn12)c1ccccc1 | 1 | -11 | 20* | -4 | 1 | -2
O=C(NCC1CC1)[C@H]1[C@H](CO)[C@H]2Cn3c(ccc(-c4ccc(F)cc4)c3=O)[C@@H]1N2 | -16 | . | . | . | . | .
O=C(Nc1cccc(O)c1)c1cc(-c2ccccc2Cl)on1 | 40 | 77* | 41* | 51* | 63* | 48*
CCOC(=O)CSc1nc2sc3c(c2c(=O)n1-c1ccccc1)CCN(C)C3 | 0 | -11 | -3 | 0 | . | .
COc1ccc(NC(=S)NNc2ccc(C(=O)O)cc2)cc1 | 13 | 58* | 21* | 19 | 42* | 38*
CN(C)C(=O)[C@H]1[C@H](CO)[C@H]2Cn3c(ccc(-c4cccc(F)c4)c3=O)[C@@H]1N2Cc1ccccc1 | -1 | . | . | . | . | .
CCC(=O)N1CC2(CCN(C(=O)c3cccnc3)CC2)c2c([nH]c3cc(OC)ccc23)[C@H]1CO | -1 | . | . | . | . | .
O=C(CC(Nc1ccc(Cl)cc1Cl)C(=O)O)c1ccccc1 (stereo not given) | 42 | 95* | 25* | 87* | 76* | 74*
COc1ccc(/C=N/NC(=O)c2nn(-c3ccc(Cl)cc3)c(=O)c3c(N)scc23)cc1 | . | 12 | 5 | -22 | . | .
O=C(CSCc1nc2ccccc2[nH]1)Nc1ccc2ccccc2c1 | . | 9 | -5 | -6 | . | .
N#Cc1ccc(-c2ccc([C@@H]3[C@@H](CO)N4C(=O)CN(C(=O)C5CCC5)C[C@@H]34)cc2)cc1 | 5 | . | . | . | . | .
COC(=O)C1CCN(C(=O)c2ccc3nc(-c4cccc(OC)c4)oc3c2)CC1 | -36 | -55 | 51* | -59 | 63* | -10
Cc1c(C(=O)O)cccc1-c1ccc(/C=C2/NC(=O)N(c3ccccc3)C2=O)o1 | -51 | -11 | 33* | -21 | 28* | -20
CCc1ccccc1C1C(=O)c2ccccc2C1=O | -2 | -22 | . | -19 | . | .
COc1cccc(/C=N/Nc2nnc(C)n2N)c1O | 10 | 11 | 3 | 1 | . | .
SMILES | LGR2 antag | TWEAK-Fn14 inh | HSP90 inh | TROY signal inh | HSP90 confirm | FLuc counter
C[C@H](CO)N1C[C@H](C)[C@@H](CN(C)C(=O)Nc2ccc(C(F)(F)F)cc2)Oc2ccc(NC(=O)Nc3ccc(C(F)(F)F)cc3)cc2CC1=O | -3 | . | . | . | . | .
COc1cccc(C#Cc2ccc3c(c2)O[C@@H](CN(C)C)[C@@H](C)CN([C@H](C)CO)S3(=O)=O)c1 | -2 | . | . | . | . | .
Cc1ccc(-c2nc(-c3ccccc3)no2)c(Cl)c1 | 67* | 101* | 54* | 81* | 90* | 86*
O=C(Nc1cc(F)ccc1F)N1CC(=O)N2[C@H](CO)[C@H](c3ccc(C#CC4CCCC4)cc3)[C@@H]2C1 | 4 | . | . | . | . | .
Cc1cccc(-c2cc3nc(C)c(C)c(NCCCn4ccnc4)n3n2)c1 | -16 | -25 | 19* | 12 | 2 | -5
Cc1cc(Br)ccc1NC(=O)C1CCN(C(=O)c2ccco2)CC1 | 4 | 2 | 75* | 1 | -9 | -11
N#CC1=C(N)Oc2n[nH]c(-c3cccs3)c2C1c1cccs1 (stereo not given) | . | -2 | 34* | -5 | -9 | -8
Cc1ccc(Nc2ncnc3c2oc2ccccc23)cc1 | -68 | 4 | 5 | -60 | . | .
CC(C)N(C(=O)Nc1ccc2nsnc2c1)C(C)C | 82* | . | 29* | . | 8 | -2
CC1=CC2=NC(=O)/C(=C\c3cccn3CCOc3cc(C)ccc3C)C(=N)N2O1 | 20 | 13 | 53* | 15 | -2 | -8
COc1ccc(-c2nc3ccccn3c2Cl)cc1 | 17 | 52* | 24* | 3 | 47* | 30*
CCCNC1=C(N(C(C)=O)c2cccc(F)c2)C(=O)c2ccccc2C1=O | 12 | 79* | 82* | 18 | -5 | -11
Cc1nc(N)sc1-c1csc(Nc2cccc(O)c2)n1 | 9 | 29 | 31* | 2 | -4 | -21
COc1ccc2c3c(n(C)c2c1)[C@@H](CO)N(C(=O)CN1CCOCC1)CC31CCN(C(C)=O)CC1 | -6 | . | . | . | . | .
COc1ccc(C(=O)c2coc3ccc(O)c(CN4CCCCC4)c23)cc1 | 6 | -17 | 47* | -23 | -1 | -10
CCC(=O)N1[C@@H]2CN(C(=O)CC(F)(F)F)c3ccccc3[C@@H]2[C@@H]1CO | 7 | . | . | . | . | .
C[C@@H]1CN([C@H](C)CO)C(=O)Cc2cc(NC(=O)Cn3cnnn3)ccc2O[C@H]1CN(C)S(=O)(=O)c1ccc(F)cc1 | 16 | . | . | . | . | .
COc1ccccc1N(Cc1ccccc1)S(=O)(=O)c1cccc(C(=O)Nc2cc(C)ccn2)c1 | 55* | 66* | 38* | 55* | 58* | 41*
Cc1ccc(S(=O)(=O)Nc2ccc3c(c2)C(=O)N([C@H](C)CO)C[C@H](C)[C@H](CN(C)C(=O)Nc2ccc4c(c2)OCO4)O3)cc1 | 1 | . | . | . | . | .
Cc1cc(C)c2nc(N3CCOCC3)c(C#N)cc2c1 | -5 | -4 | -6 | 5 | . | .
CCCCCCCC[n+]1cccc(C(=O)N(CC)CC)c1 | . | 18 | 1 | 4 | . | .
CCOc1ccc(/C=C2\CCc3ccccc3C2=O)cc1 | ? | 90* | 35* | 70* | 44* | 73*
Cc1nc(C)c(C(=O)Nc2ccccc2)s1 | -13 | -11 | 1 | -5 | . | .
C=CCSc1nnc(-c2ccccc2N=Cc2c(C)[nH]n(-c3ccccc3)c2=O)c(=O)[nH]1 | . | -27 | 22* | -16 | -4 | -8
